Results filed as inconclusive are left out. Active and inactive are the calls of the source. Unless noted, the call rests on the fitted dose curve; in most records, active means well fitted curve in the direction sought with a large enough effect in the repeat runs; inconclusive means weak or mixed curves; inactive means no such curve, though single readings can be large; an effect the other way counts as inactive or inconclusive.
Experiments:
[1] = qHTS assay to identify small molecule agonists of the sonic hedgehog signaling (Shh) pathway - cell viability counter screen (AID 1259366); further: nearly all actives have a fitted effect of over 50% in size
How it was run: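 After a 4hr attachment at 37C, NIH/3T3 cells bearing an integrated Gli1-driven luciferase reporter were dosed with compounds. Treatment lasted 24hr, with the final hour including CellTiter-Fluor for a fluorescence viability measurement.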

[2] = qHTS assay to identify small molecule antagonists of the sonic hedgehog signaling (Shh) pathway - cell viability counter screen (AID 1259367); further: nearly all actives have a fitted effect of over 55% in size
How it was run: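 Using CellTiter-Fluor, viability of Gli1-Luc reporter 3T3 cells is read by fluorescence in the wells used for the Shh luciferase assay. Treatment lasts 23 hr with conditioned medium, then reagent 1 hr at 37C.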

[3] = qHTS assay to identify small molecule agonists of the sonic hedgehog signaling (Shh) pathway (AID 1259368; calls by dose curve;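 further: NIH/3T3-derived 3T3Gli1-Luc cells carrying a stable Gli1-driven firefly luciferase reporter; series mostly up to about 92 µM; nearly all actives have a fitted effect of over 15% in size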)
How it was run: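 A Gli1 transcriptional response element controlled firefly luciferase in 3T3Gli1-Luc cells. Compounds and a positive control were added 4 hr after plating, and cells were incubated a further 24 hr at 37 C before luminescence detection.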

[4] = qHTS assay to identify small molecule antagonists of the sonic hedgehog signaling (Shh) pathway (AID 1259369; calls by dose curve; further: nearly all actives have a fitted effect of over 45% in size)
How it was run: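 For antagonist detection, the reporter line received test compounds together with conditioned medium, incubated 24hr at 37 C, 5% CO2, then luminescence was recorded following 30min room-temperature luciferase reagent incubation.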

[5] = qHTS assay to identify small molecule agonists of the androgen receptor (AR) signaling pathway in the presence of an antagonist - cell viability counter screen (AID 1259379);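 further: MDA-kb2 human breast cancer cells carrying an MMTV luciferase reporter; series mostly up to about 92 µM; nearly all actives have a fitted effect of over 25% in size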
How it was run: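 Seed MDA-kb2 at 3,000 cells/well; incubate 5 hr, 37C, 0% CO2. Add nilutamide to 3.0uM final, then pin compounds at 15 concentrations. Incubate 16 hr. Add CellTiter-Fluor at 15 hr, read fluorescence after 1 hr.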

[6] = qHTS assay to identify small molecule antagonists of the estrogen receptor beta (ER-beta) signaling pathway - cell viability counter screen (AID 1259382);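 further: HEK293T cells carrying ER-beta-UAS-bla reporter stimulated with estradiol; series mostly up to about 92 µM; nearly all actives have a fitted effect of over 55% in size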
How it was run: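 In this multiplexed counter screen, cells were seeded at 2,000 per well in medium with 2% charcoal-stripped FBS and incubated 6 hr before compound and 1nM final E2 were added. Sixteen hours later, ATP-based luminescence reported viability.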

[7] = target: Estrogen receptor (Homo sapiens) (UniProt P03372); assay: qHTS assay to identify small molecule agonists of the estrogen receptor alpha (ER-alpha) signaling pathway in the presence of an antagonist (AID 1259383; calls by dose curve; further: top concentration of the series differs between compounds; nearly all actives have a fitted effect of over 15% in size)
How it was run: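 Stably transfected VM7Luc4E2 reporter cells, kept 5 days in charcoal-stripped serum, received ICI-182,780 at 10.0nM final before compound addition. Following 22hr incubation at 37C and 5% CO2, luciferase signal was read by luminescence.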

[8] = qHTS assay to identify small molecule agonists of the estrogen receptor alpha (ER-alpha) signaling pathway in the presence of an antagonist - cell viability counter screen (AID 1259386);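 further: series mostly up to about 92 µM; cells exposed to compounds for 22 h at 37 °C before the viability read; nearly all actives have a fitted effect of over 30% in size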
How it was run: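 Viability counter screen using VM7Luc4E2 (full-length ER-alpha, four ERE-luciferase). The cells were treated with compounds alongside ICI-182,780 10.0nM for 22hr, and live-cell protease fluorescence was quantified with CellTiter-Fluor.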

[9] = target: Progesterone receptor (Homo sapiens) (UniProt P06401); assay: qHTS assay to identify small molecule agonists of the progesterone receptor (PR) signaling pathway (AID 1346784; calls by dose curve; further: nearly all actives have a fitted effect of over 30% in size)
How it was run: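 Using charcoal-stripped serum (2%) to limit endogenous steroids, PR-UAS-bla HEK 293T cells received compounds for 16 hr at 37C after 6 hr plating; beta-lactamase FRET fluorescence was recorded following 2 hr substrate loading at room temperature.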

[10] = target: Progesterone receptor (Homo sapiens) (UniProt P06401); assay: qHTS assay to identify small molecule antagonists of the progesterone receptor (PR) signaling pathway (AID 1346795; active means well fitted inhibition curve with a large enough effect in the signal ratio in the repeat runs, not every such curve was filed as active; the % refers to the signal ratio)
How it was run: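 Inhibition of R5020-induced (1 nM final) beta-lactamase reporter signal in PR-UAS-bla HEK293T cells was scored by FRET fluorescence after overnight (16 hr) compound treatment.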

[11] = qHTS assay to identify small molecule antagonists of the progesterone receptor (PR) signaling pathway - cell viability counter screen (AID 1346798); further: series mostly up to about 92 µM; nearly all actives have a fitted effect of over 50% in size
How it was run: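 ATP content as viability readout: CellTiter-Glo luminescence, 30 min room temperature, in PR-UAS-bla HEK293T cells after 16 hr compound/R5020 treatment at 37C and 5% CO2.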

[12] = qHTS assay to identify small molecule antagonists of the TGF-beta/Smad signaling pathway - cell viability counter screen (AID 1346824); further: nearly all actives have a fitted effect of over 50% in size
How it was run: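 Cytotoxicity counter-screen run in the same wells as the beta-lactamase Smad reporter read: CellTiter-Glo luminescence after 30 min at room temperature. HEK 293T SBE-bla cells had 5 hr compound exposure at 37 C with TGF-beta1 (0.25 ng/mL stock).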

[13] = qHTS assay to identify small molecule agonists of the TGF-beta/Smad signaling pathway - cell viability counter screen (AID 1346829); further: top concentration of the series differs between compounds; nearly all actives have a fitted effect of over 45% in size
How it was run: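 Compound-treated SBE-bla HEK 293T cells (5 hr, 37 C) were assessed for viability with CellTiter-Glo in parallel with the reporter read.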

[14] = target: Estrogen receptor beta (Homo sapiens) (UniProt Q92731); assay: qHTS assay to identify small molecule agonists of the estrogen receptor beta (ER-beta) signaling pathway (AID 1259377; active means well fitted activation curve with a large enough effect in the signal ratio in the repeat runs, not every such curve was filed as active; the % refers to the signal ratio)
How it was run: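 In HEK293T cells bearing a UAS-beta-lactamase reporter under ER-beta control, DMSO-delivered compounds were incubated for 16 hr at 37C. Activity was detected as fluorescence 2 hours after LiveBLAzer B/G FRET substrate addition.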

[15] = target: Estrogen receptor beta (Homo sapiens) (UniProt Q92731); assay: qHTS assay to identify small molecule antagonists of the estrogen receptor beta (ER-beta) signaling pathway (AID 1259378; active means well fitted inhibition curve with a large enough effect in the signal ratio in the repeat runs, not every such curve was filed as active; the % refers to the signal ratio)
How it was run: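 Antagonist mode: compounds added to beta-lactamase reporter HEK293T ER-beta-UAS cells stimulated with E2 (1nM final), 16 hr at 37C. LiveBLAzer B/G FRET substrate, 2 hours room temperature, fluorescence read-out.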

[16] = qHTS assay to identify small molecule agonists of the estrogen receptor beta (ER-beta) signaling pathway - cell viability counter screen (AID 1259380); further: nearly all actives have a fitted effect of over 30% in size
How it was run: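 CellTiter-Glo read, 30 min RT, same wells as bla assay; cells ER-beta-UAS-bla HEK293T; 16 hr compound, 37C; medium 2% charcoal-stripped FBS.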

[17] = qHTS assay to identify small molecule agonists or antagonists of the thyroid stimulating hormone receptor (TSHR) signaling pathway - wild type cell line counter screen (AID 1259384; calls by dose curve)
How it was run: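 Counter screen in untransfected Hek293: compounds (15-point titration, triplicate) plus phosphodiesterase inhibitor Ro20-1724 added after 18 h plating; 30 min RT. Intracellular cAMP via competitive d2/cryptate immunoassay, 1 h incubation.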

[18] = target: Thyrotropin receptor (Homo sapiens) (UniProt P16473); assay: qHTS assay to identify small molecule antagonists of the thyroid stimulating hormone receptor (TSHR) signaling pathway (AID 1259385; calls by dose curve; further: nearly all actives have a fitted effect of over 20% in size)
How it was run: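 Antagonist mode: compound-treated TSHR-expressing HEK293 cells were stimulated with 1.5 ng/mL TSH (final) in presence of Ro20-1724 for 30 min at RT. HTRF cAMP detection after 1 h; each compound tested at 15 concentrations, triplicate.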

[19] = qHTS assay to identify small molecule agonists of the progesterone receptor (PR) signaling pathway - cell viability counter screen (AID 1346799; calls by dose curve; further: nearly all actives have a fitted effect of over 45% in size)
How it was run: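 Cytotoxicity in PR-bla HEK293T cells: 16 h compound, 37C; CellTiter-Glo added post-FRET read; luminescence after 30 min RT.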

[20] = target: Androgen receptor (Homo sapiens) (UniProt P10275); assay: qHTS assay to identify small molecule agonists of the androgen receptor (AR) signaling pathway in the presence of an antagonist (AID 1259381; calls by dose curve; further: nearly all actives have a fitted effect of over 15% in size)
How it was run: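 Test compounds at 15 concentrations were incubated for 16hr with MDA-kb2 reporter cells in presence of 3.0uM nilutamide (final). Signal: ONE-Glo luciferase luminescence.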

Measured: Potency

Progesterone receptor (Homo sapiens), sequence (P06401 whole entry, looked up): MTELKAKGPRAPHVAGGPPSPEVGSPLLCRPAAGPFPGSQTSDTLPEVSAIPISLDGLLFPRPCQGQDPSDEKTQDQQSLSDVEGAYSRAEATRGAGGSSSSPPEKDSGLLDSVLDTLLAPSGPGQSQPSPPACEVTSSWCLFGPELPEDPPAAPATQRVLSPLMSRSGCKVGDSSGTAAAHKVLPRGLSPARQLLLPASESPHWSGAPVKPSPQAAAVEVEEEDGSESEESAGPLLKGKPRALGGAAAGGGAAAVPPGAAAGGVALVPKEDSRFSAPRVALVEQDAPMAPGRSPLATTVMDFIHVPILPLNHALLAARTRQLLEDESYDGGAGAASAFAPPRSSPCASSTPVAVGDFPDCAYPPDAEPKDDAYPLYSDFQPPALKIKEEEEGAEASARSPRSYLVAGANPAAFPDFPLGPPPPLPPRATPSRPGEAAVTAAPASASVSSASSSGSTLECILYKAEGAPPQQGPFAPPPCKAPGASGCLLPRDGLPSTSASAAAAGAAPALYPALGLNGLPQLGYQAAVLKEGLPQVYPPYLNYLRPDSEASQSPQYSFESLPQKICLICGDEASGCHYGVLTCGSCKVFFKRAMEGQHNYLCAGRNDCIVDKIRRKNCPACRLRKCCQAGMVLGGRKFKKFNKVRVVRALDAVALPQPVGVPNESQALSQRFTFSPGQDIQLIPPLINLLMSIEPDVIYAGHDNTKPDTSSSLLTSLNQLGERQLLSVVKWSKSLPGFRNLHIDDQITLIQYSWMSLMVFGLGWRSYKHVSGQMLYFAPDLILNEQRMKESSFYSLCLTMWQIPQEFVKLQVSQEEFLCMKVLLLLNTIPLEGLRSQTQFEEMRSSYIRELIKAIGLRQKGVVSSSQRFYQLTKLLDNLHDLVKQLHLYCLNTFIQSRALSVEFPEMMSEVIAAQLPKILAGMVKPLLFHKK
Estrogen receptor (Homo sapiens), sequence (P03372 whole entry, looked up): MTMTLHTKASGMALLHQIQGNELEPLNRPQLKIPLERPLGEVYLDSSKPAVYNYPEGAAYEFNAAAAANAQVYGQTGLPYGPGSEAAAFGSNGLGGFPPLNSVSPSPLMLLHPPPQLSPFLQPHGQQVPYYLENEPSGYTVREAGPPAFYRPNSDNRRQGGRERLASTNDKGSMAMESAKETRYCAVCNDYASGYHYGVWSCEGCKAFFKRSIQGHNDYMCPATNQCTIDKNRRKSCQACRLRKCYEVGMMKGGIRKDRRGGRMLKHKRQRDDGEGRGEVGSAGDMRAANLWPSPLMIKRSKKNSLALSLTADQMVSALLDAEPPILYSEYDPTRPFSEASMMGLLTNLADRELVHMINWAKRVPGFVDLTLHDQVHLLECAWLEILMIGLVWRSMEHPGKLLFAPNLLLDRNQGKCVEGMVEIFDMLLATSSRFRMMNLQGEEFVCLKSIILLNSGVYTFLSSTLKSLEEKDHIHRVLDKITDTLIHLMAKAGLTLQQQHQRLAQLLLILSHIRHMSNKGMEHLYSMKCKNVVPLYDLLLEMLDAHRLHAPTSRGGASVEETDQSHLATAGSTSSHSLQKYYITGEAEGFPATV
Estrogen receptor beta (Homo sapiens), sequence (Q92731 whole entry, looked up): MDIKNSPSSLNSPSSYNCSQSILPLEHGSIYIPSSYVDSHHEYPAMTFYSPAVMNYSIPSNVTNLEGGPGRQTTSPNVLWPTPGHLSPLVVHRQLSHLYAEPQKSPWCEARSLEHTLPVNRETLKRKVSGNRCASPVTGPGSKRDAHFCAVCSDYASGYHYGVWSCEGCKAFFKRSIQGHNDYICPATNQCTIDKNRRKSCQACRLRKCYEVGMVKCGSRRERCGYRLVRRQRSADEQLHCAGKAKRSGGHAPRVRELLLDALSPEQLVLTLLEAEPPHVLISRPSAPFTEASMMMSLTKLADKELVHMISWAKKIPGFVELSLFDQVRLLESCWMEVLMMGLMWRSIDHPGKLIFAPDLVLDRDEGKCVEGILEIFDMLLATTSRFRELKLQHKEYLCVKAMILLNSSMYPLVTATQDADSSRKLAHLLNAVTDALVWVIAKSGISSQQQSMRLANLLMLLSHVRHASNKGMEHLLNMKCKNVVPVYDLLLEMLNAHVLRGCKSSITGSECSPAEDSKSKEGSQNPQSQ
Thyrotropin receptor (Homo sapiens), sequence (P16473 whole entry, looked up): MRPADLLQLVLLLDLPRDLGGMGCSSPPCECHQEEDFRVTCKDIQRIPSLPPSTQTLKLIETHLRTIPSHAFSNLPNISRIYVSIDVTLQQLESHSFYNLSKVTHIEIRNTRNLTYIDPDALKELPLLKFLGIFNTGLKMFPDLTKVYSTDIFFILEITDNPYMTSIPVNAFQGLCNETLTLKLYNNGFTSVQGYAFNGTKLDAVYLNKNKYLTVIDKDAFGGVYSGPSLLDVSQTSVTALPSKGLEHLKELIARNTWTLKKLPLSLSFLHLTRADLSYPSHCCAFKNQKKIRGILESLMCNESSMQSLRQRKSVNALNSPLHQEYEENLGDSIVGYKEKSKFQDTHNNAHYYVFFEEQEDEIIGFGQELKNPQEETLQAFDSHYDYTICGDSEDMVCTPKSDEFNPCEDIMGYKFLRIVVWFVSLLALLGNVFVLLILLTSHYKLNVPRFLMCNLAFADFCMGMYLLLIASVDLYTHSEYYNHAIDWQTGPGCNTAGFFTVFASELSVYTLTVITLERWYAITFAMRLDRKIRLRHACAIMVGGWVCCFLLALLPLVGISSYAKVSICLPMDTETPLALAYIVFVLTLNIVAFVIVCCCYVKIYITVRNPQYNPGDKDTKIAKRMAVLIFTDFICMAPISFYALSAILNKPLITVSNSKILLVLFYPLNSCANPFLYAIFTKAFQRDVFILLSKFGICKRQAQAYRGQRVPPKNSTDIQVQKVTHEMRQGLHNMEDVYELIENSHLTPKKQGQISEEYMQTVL
Androgen receptor (Homo sapiens), sequence (P10275 whole entry, looked up): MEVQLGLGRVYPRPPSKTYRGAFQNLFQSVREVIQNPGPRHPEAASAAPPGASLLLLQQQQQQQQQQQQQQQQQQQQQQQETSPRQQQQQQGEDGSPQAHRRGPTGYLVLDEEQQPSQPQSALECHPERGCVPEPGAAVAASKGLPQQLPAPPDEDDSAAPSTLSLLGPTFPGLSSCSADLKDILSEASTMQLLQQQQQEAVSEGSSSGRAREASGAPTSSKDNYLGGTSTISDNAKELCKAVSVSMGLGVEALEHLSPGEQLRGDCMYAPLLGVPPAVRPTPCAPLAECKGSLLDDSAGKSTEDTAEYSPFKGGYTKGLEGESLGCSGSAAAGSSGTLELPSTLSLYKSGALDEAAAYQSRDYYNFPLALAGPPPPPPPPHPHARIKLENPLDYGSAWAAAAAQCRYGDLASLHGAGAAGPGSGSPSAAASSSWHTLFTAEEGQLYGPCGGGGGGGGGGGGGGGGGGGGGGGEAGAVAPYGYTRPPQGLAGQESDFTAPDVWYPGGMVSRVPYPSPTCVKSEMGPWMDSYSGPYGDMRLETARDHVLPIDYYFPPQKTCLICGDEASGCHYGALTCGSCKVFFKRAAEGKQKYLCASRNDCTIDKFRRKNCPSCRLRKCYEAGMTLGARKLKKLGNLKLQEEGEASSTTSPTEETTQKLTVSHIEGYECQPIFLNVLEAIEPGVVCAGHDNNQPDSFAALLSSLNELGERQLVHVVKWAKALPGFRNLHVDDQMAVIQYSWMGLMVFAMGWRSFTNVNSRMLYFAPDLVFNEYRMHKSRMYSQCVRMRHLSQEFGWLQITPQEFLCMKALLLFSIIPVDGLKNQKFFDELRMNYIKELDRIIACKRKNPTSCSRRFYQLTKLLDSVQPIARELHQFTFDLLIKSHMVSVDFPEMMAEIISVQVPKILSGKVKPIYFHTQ

C[Si]1(C)N[Si](C)(C)N[Si](C)(C)N1
inactive: [1] | [2] | [3] | [4] | [5] | [6] | [7] | [8] | [9] | [10] | [11] | [12] | [13]

NS(=O)(=O)c1cc2c(cc1Cl)NC(CC1CCCC1)NS2(=O)=O (configuration not stated)
inactive: [1] | [2] | [3] | [14] | [15] | [5] | [16] | [6] | [17] | [18] | [8] | [9] | [10] | [11] | [19] | [12] | [13]

C=CC(C)(O)CC/C=C(\C)CC (configuration not stated)
inactive: [1] | [2] | [3] | [14] | [15] | [5] | [6] | [7] | [17] | [18] | [9] | [10] | [11] | [19] | [12] | [13]

O=C1CC[C@H](C(=O)N2CCCCC2)N1
inactive: [1] | [2] | [3] | [14] | [15] | [5] | [6] | [7] | [17] | [18] | [8] | [11] | [19] | [12] | [13]

CCN(CCC#N)c1ccccc1
inactive: [1] | [2] | [3] | [14] | [15] | [5] | [16] | [6] | [7] | [17] | [18] | [8] | [9] | [19] | [12] | [13]

C[N+](C)(C)CC(O)CCl (configuration not stated)
inactive: [1] | [2] | [3] | [4] | [16] | [6] | [7] | [17] | [18] | [8] | [9] | [10] | [19] | [12] | [13]

CCCCC(CC)C(=O)OC(C)C (configuration not stated)
inactive: [1] | [2] | [3] | [4] | [5] | [16] | [6] | [9] | [10] | [19] | [13]

COCCOCCOCCOC
inactive: [1] | [2] | [3] | [14] | [15] | [5] | [16] | [6] | [8] | [9] | [10] | [11] | [19] | [12] | [13]

CCCCOC(=O)C(C)OC(=O)CCC (configuration not stated)
inactive: [1] | [2] | [3] | [14] | [15] | [5] | [16] | [6] | [7] | [17] | [18] | [8] | [9] | [10] | [11] | [19] | [13]

OCCCCCCCl
inactive: [1] | [2] | [3] | [14] | [15] | [5] | [6] | [7] | [17] | [18] | [8] | [9] | [10] | [11] | [19] | [12] | [13]

C=CCOc1c(Br)cc(Br)cc1Br
inactive: [1] | [2] | [3] | [14] | [15] | [5] | [16] | [6] | [7] | [17] | [8] | [9] | [11] | [19] | [12] | [13]

CCC1Nc2cc(Cl)c(S(N)(=O)=O)cc2S(=O)(=O)N1 (configuration not stated)
inactive: [1] | [2] | [3] | [14] | [15] | [5] | [6] | [17] | [18] | [8] | [9] | [11] | [19] | [12] | [13]

CCCCOC(=O)C(=O)OCCCC
inactive: [1] | [2] | [3] | [4] | [5] | [16] | [6] | [9] | [10] | [11] | [19] | [12] | [13]

O=c1[nH]c(=O)c2ccccc2o1
inactive: [1] | [2] | [3] | [14] | [5] | [16] | [20] | [6] | [17] | [18] | [8] | [9] | [10] | [11] | [19] | [12] | [13]

CCCOCCOCCOCCO
inactive: [2] | [3] | [4] | [14] | [15] | [5] | [16] | [20] | [6] | [7] | [9] | [11] | [12] | [13]

Cc1oc(=O)oc1CN1CCN(c2cc3c(cc2F)c(=O)c(C(=O)O)c2n3C(C)S2)CC1 (configuration not stated)
inactive: [1] | [2] | [3] | [14] | [5] | [16] | [6] | [7] | [17] | [18] | [8] | [9] | [10] | [11] | [19] | [12] | [13]

CN(C)CCCNCCC#N
inactive: [1] | [2] | [3] | [14] | [5] | [16] | [6] | [8] | [9] | [10] | [11] | [19] | [13]

— PubChem BioAssay (Tox21)
